# Screening results as filed in PubChem BioAssay.
# S2 tox – reduces viability in counter-screen for ATXN expression inhibitors; S2 cells (HEK-293 line with an ATXN2-luciferase reporter) viability, CellTiter-Fluor protease fluorescence, 24 h; AID 651635; hit rate 0.49% among 400,000; Potency, µM (series often up to 56.7 µM), hits mostly cytotoxic; note: nearly all actives have a fitted effect of over 40% in size
# ATXN2 expr inh – ATXN2 expression inhibition | hit rate 0.72% among 360,000 | AID 1745845 | HEK-293 ATXN2-luciferase reporter, luminescence, 24 h | Potency, µM (highest dose often 57 µM), for inactives: top-dose activity change, negative = inhibition, usual class: inhibitors; note: % is set by controls: 0 for no effect and ±100 for the full control effect; nearly all actives have a fitted effect of over 55% in size
#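 qHTS (up to 57 uM final) was run with 24 h compound exposure of reporter cells at 37 °C. Each well was multiplexed: SteadyGlo luminescence measured ATXN2-luciferase expression after a fluorogenic Gly-Phe-AFC viability readout (25 uM final).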
# KB-3-1 cytotox – KB-3-1 parental cell cytotoxicity; KB-3-1 viability, CellTiter-Glo ATP luminescence, 72 h; Potency, µM (highest dose often 46.1 µM), most hits filed as cytotoxic; hit rate 1.4% among 400,000; AID 1347075; note: % is set by controls: 0 for no effect and ±100 for the full control effect; nearly all actives have a fitted effect of over 60% in size
#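 72 h, 37 °C compound treatment of KB-3-1 parental cells; CellTiter-Glo added, 10 min, luminescence read. Data corrected against DMSO-only plates and normalized before curve fitting.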
# HT1080 IDH1KD tx – kills HT-1080 cells with IDH1 knockdown. hit rate 2% among 360,000. Potency, µM (series often up to 46.1 µM), inactives show at the top dose activity, negative = toxicity, actives largely listed as cytotoxic. HT-1080 IDH1 knockdown viability, ATP luminescence, 48 h. AID 686971;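 note: 0% = DMSO wells and -100% = cell-free medium wells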
#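 IDH1KD HT-1080 cells, 750/well, RPMI + 5% FBS; compound pinned after 2 h settling; 48 h, 37 °C; CellTiter-Glo luminescence; % activity normalised to DMSO and no-cell wells; curves fitted, classed by r2 and efficacy.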
# HT1080NT lethal – kills 2HG-producing HT-1080-NT fibrosarcoma cells; HT-1080-NT fibrosarcoma viability, CellTiter-Glo ATP luminescence, 48 h; Potency, µM (top dose mostly 46.1 µM), for the others: at the top dose activity, negative = less viability, hits mostly cytotoxic; hit rate 1.6% among 360,000; AID 686970;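 note: NT is the 2HG producing partner of a matched IDH1 knockdown line; 0% = DMSO-treated cells and -100% = media-only wells without cells; nearly all actives have a fitted effect of over 55% in size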
#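 Viability of the 2HG-overproducing fibrosarcoma line after 48 hours of compound exposure at 37 degrees C was determined by luminescence with CellTiter-Glo, and concentration-effect curves were then fitted and categorized.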
# KB-V1 cytotox – kills drug-selected multidrug resistant KB-V1 cells; Potency, µM (highest dose often 46.1 µM), usual class: cytotoxic; KB-V1 MDR cells viability, CellTiter-Glo, 72 h; AID 1347076; hit rate 3.4% among 400,000; note: % is set by controls: 0 for no effect and ±100 for the full control effect; nearly all actives have a fitted effect of over 60% in size
#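 In this primary screen, KB-V1 cells overexpressing P-gp are incubated with library compounds (lowest to highest concentration) for 72 h at 37 degrees C before a luminescent ATP viability read.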
# Active calls of the source: *; i = inactive; ? = inconclusive; · = no result given. Rows were chosen to be rich in hits. Some 6.2% of all compounds tested hit in one or more screens of this group. Calls come from the whole dose curve; as a rule, active = well fitted curve in the direction sought with a large enough effect; inconclusive = small, poorly fitted or top-dose-only effect, or another doubt; inactive = no such curve, though single readings can be large; an effect the other way counts as inactive or inconclusive. Potency is the fitted concentration of half-maximal effect.
SMILES,S2 tox,ATXN2 expr inh,KB-3-1 cytotox,HT1080 IDH1KD tx,HT1080NT lethal,KB-V1 cytotox
COc1ccc(NC(=O)c2c(Nc3ccccc3)sc(C(=O)c3ccc(F)cc3)c2N)cc1,i,?,2.1µM*,?,?,?
C=CCNc1nc(Nc2ccc(OC)cc2)nc(OC)n1,i,164%,i,12%,21%,i
Fc1ccc(N/N=C/c2cccnc2)c(F)c1,i,-3%,i,15µM*,?,i
O=C(O)C1OC1(c1ccccc1Cl)c1ccccc1Cl (stereo not drawn),i,12%,i,2%,4%,i
CCc1nc2c(OCc3ccc(Cl)cc3)cccn2c1N(C=O)Cc1ccccc1,?,?,?,?,23µM*,i
CC(=O)c1c(C)oc2ccc(NS(=O)(=O)c3ccc(F)cc3C)cc12,i,-14%,i,3%,-6%,10µM*
COc1ccc(OC)c(N(CC(=O)NCCSc2ccccc2)S(C)(=O)=O)c1,i,2%,i,-2%,1%,23µM*
O=C(NC(c1ccc(Cl)cc1)c1ccccn1)C1CCN(CCOc2ccc(Cl)cc2Cl)CC1 (stereo not drawn),i,-38%,?,?,?,?
CCCCNCC1C(Oc2ccc(Cl)cc2)C(=O)N1c1ccccc1C (stereo not drawn),i,-22%,i,23µM*,?,i
N#Cc1c(NC(=O)C2CC(c3ccccc3O)=NO2)sc2c1CCC2 (stereo not drawn),i,7%,i,-7%,0%,21µM*
COc1ccc(C(=O)N2CCN(C(=O)COc3ccccc3)CC2)cc1OC,i,-3%,i,·,·,i
COc1ccc(Cn2c(C(=O)O)c(CNCc3ccco3)c3ccc(C)cc32)cc1,7.9µM*,-13%,?,·,·,i
CC(=O)C[C@@H](O)CC(=O)[C@@H]1OC(=O)CCCCC/C=C/Cc2ccccc21,i,-12%,i,-1%,-1%,i
C/C(=N\O)c1ccc(OCC(=O)N2CCCCC2)cc1,?,50%,·,·,·,·
CC(=NNc1nc2ccccc2o1)c1cc2ccccc2cn1,i,?,?,?,?,?
COc1cccc(OC)c1C(=O)NNC(=O)c1cccc(COc2ccc3c(c2)CCC3)c1,i,5.6µM*,i,-18%,-12%,?
Cc1cc(-c2ccnc(-n3ncc(C(=O)N(C)Cc4nccs4)c3C)n2)c(C)s1,i,·,·,·,·,·
CCc1c(-c2cccc(Br)c2)ncn1Cc1cccc(-c2ccccc2)c1,·,·,?,?,-93%,i
Cc1cc(C)c2oc(-c3cccc(NC(=O)c4cc5ccccc5o4)c3)nc2c1,i,12%,i,·,·,i
CCOC(=O)c1c(NC(=O)c2ccc(N3C(=O)C4C5C=CC(C5)C4C3=O)cc2)sc2c1CCCC2 (stereo not drawn),i,-1%,i,11%,5%,16µM*
CCN1CCN(c2nc(N)c([N+](=O)[O-])c(Nc3cccc(C)c3)n2)CC1,?,-14%,?,4%,3%,3.3µM*
Cc1cccc(Nc2nc(C)cc(C)n2)c1,i,·,i,16%,12%,i
CCOc1cc(CNCc2ccncc2)cc(Br)c1OCc1ccc(F)cc1,?,?,i,11µM*,?,?
Cc1ccc(-c2csc(NC(=S)NC(=O)/C=C/c3ccco3)n2)cc1,i,-17%,5.8µM*,7.9µM*,7.1µM*,3.3µM*
CCc1cccc(NC(=O)C2CCCN(S(=O)(=O)c3cccs3)C2)c1 (stereo not drawn),?,?,i,-27%,?,?
SMILES,S2 tox,ATXN2 expr inh,KB-3-1 cytotox,HT1080 IDH1KD tx,HT1080NT lethal,KB-V1 cytotox
N#CC1=C(N)NC(SCC(=O)c2ccc(Br)cc2)=C(C#N)C12CCCCC2,i,-16%,?,-29%,-6%,16µM*
Cc1ccnc(NC(=S)N2CCN(c3ccc(C(F)(F)F)cc3)CC2)c1,·,·,i,·,·,i
Cc1cc(OCCSc2nnc(-c3cccs3)n2C)ccc1Cl,i,-24%,i,-13%,-1%,i
CC(CC(=O)NCc1ccc(Cl)cc1)CC1=NS(=O)(=O)c2ccccc2N1 (stereo not drawn),i,-5%,i,·,·,i
O=[N+]([O-])c1ccc(/C=N/Nc2ccc3ccccc3c2)o1,?,-6%,i,?,?,i
Cc1cc(/C=C(\C#N)C(=O)N2CCCCC2)cc(C)c1O,i,-1%,16µM*,18µM*,16µM*,?
O=S(=O)(Nc1ccccc1OC(F)F)c1ccc(S(=O)(=O)N2CCCC2)cc1,i,0%,i,-2%,-2%,18µM*
Cc1cccc(C(=O)N2CCc3cc(-c4nc(NC(=O)CN5CCCC5)sc4C)ccc32)c1,i,-19%,i,?,?,i
O=C(/C(=C/O)N=Nc1ccccc1)c1ccc(Cl)cc1,·,?,i,18µM*,16µM*,?
CCOC(=O)C1=C(C)Nc2nc(SC)nn2C1c1ccc(C(=O)OC)cc1 (stereo not drawn),i,-21%,i,9%,2%,5.8µM*
Oc1c(C(c2ccccn2)N2CCCCC2)cc(Cl)c2cccnc12 (stereo not drawn),i,?,?,16µM*,15µM*,?
CCc1nc2ccc(C(=O)Nc3cc(-c4ccccc4)ccc3OC)cn2c1N(CC)CCN(C)C,·,?,?,13µM*,18µM*,?
CC1(C)CC(=O)/C(=C(\O)c2ccccc2)C(=NCCc2ccccc2)C1,i,9%,i,-6%,4%,5.8µM*
Cc1cc(C)cc(OCCN2CCOCC2)c1,i,-1%,i,3%,3%,?
O=C(Cn1cc(S(=O)(=O)Cc2ccccc2Cl)c2ccccc21)NCc1ccccc1Cl,·,·,i,·,·,i
COc1ccc(CC(=O)Nc2ccc(OC)c(NC(=O)c3ccco3)c2)cc1,i,-11%,i,-12%,-9%,i
O=C(c1cc(COc2ccc3ncccc3c2)on1)N1CCCC1,i,15%,?,15µM*,21µM*,?
CC(C)N(C(=O)CSc1nnnn1C1CCCC1)C(C)C,i,8%,i,3%,5%,13µM*
O=C1CC(C(=O)N2CCCC(c3nc(-c4ccncc4)ncc3-c3ccccc3)C2)C2(CCCCC2)O1 (stereo not drawn),i,·,·,·,·,·
